Assay [1] is described as follows: Nuclear factor erythroid 2-related factor 2/antioxidant responsive element (Nrf2/ARE) small molecule agonists: qHTS cell viability counter screen in human keratinocytes (AID 1919968; active = well fitted curve in the direction sought with a large enough effect in the repeat runs; an effect the other way counts as inactive or inconclusive; also: nearly all actives have a fitted effect of over 55% in size). In short, it runs like this:
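Measured as CellTiter-Fluor fluorescence, this readout tracks cytotoxicity in the same wells as the ARE-luciferase screen. HaCaT reporter cells (1,500/well) received compounds after a 5 h pre-incubation and were exposed for 23 h.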

Assay [2] can be described thus: Nuclear factor erythroid 2-related factor 2/antioxidant responsive element (Nrf2/ARE) small molecule agonists: luciferase reporter gene qHTS assay in human keratinocytes (AID 1919969). Also: nearly all actives have a fitted effect of over 35% in size. Also: potency is read from the fitted curve at half-maximal effect.
For assay [3], the target named is Gonadotropin-releasing hormone receptor (Homo sapiens) (UniProt P30968). Description: Human gonadotropin-releasing hormone receptor (GnRHR) small molecule agonists, calcium flux assay in GnRHR-HEK293 cells (AID 1920063). Also: nearly all actives have a fitted effect of over 35% in size. Put shortly:
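Fluorescence kinetics (480 nm excitation, 540 nm emission; 3 min, 1 s steps) report calcium mobilisation in human GnRHR-HEK293 cells in agonist mode. Dye incubation: 1 h, 37 C.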

For assay [4], the target named is KiSS-1 receptor (Homo sapiens) (UniProt Q969F8). Description: Human kisspeptin (KISS1R) small molecule agonists, calcium flux assay in KISS1R-HEK293 cells (AID 1920064; active = well fitted curve in the direction sought with a large enough effect in the repeat runs; an effect the other way counts as inactive or inconclusive). In short, it runs like this: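 Measures KISS1R agonism through calcium-sensitive dye fluorescence in stably transfected HEK293 cells, read for 3 min after pin-tool compound delivery; 15-point titrations in triplicate.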
KiSS-1 receptor (Homo sapiens), sequence (Q969F8 whole entry, looked up): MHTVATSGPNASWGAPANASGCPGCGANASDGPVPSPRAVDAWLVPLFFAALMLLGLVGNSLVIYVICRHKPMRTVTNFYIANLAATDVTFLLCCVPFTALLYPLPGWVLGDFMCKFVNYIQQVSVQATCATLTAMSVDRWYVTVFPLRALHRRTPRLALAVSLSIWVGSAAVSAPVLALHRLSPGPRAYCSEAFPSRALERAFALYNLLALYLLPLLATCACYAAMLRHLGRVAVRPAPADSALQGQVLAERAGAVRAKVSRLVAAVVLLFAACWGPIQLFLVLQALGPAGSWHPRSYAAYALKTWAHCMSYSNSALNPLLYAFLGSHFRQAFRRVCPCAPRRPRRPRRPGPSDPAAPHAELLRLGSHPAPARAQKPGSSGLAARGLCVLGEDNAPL

Assay [5] can be described thus: G protein-coupled receptor (GPCR) small molecule agonists, calcium flux assay: HEK293 wild type cell line counter screen (AID 1920065). Put shortly: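 Readout: fluorescence at 480 nm excitation/540 nm emission, sampled at 1 s intervals for 3 min. Cells had been cultured 18 h, then dye-loaded 1 h at 37 C before compound or ATP addition.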
Assay [6] is described as follows: p53 small molecule agonists, cell-based qHTS assay with human liver microsomes: qHTS cell viability counter screen (AID 1963579). Also: nearly all actives have a fitted effect of over 45% in size. Put shortly:
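p53RE-bla cells (4,000/well) were pre-incubated 5 h at 37 C, then given compounds in DMSO plus human liver microsomes (0.5 mg/mL final) and NADPH (0.5 mg/mL final) for 16 h at 37 C. Viability was read by CellTiter-Glo luminescence.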
(Quantitative high-throughput screening tests each substance at several concentrations.)

Assay [7] is described as follows: p53 small molecule agonists, cell-based qHTS assay with rat liver microsomes: qHTS cell viability counter screen (AID 1963580). Also: nearly all actives have a fitted effect of over 45% in size. Put shortly:
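Viability is assessed in parallel with the p53 reporter read: HCT-116 p53RE-bla cells receive compounds plus rat microsomes and NADPH (0.5 mg/mL final apiece), incubate 16 h at 37 C, and then CellTiter-Glo luminescence is recorded.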

Assay [8] is described as follows: p53 small molecule agonists, cell-based qHTS assay: qHTS cell viability counter screen (AID 1963581). Also: nearly all actives have a fitted effect of over 45% in size. In short, it runs like this:
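In the same plates used for the p53 bla reporter, HCT-116 cells given compounds for 16 h at 37 C received CellTiter-Glo; luminescence was recorded 30 min later at room temperature.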

The target in assay [9] is 5-hydroxytryptamine receptor 2A (Homo sapiens) (UniProt P28223). Nature of the assay: 5-hydroxytryptamine receptor 2A (HTR2A) small molecule antagonists, cell-based qHTS assay (AID 1963586). Also: nearly all actives have a fitted effect of over 45% in size. In short, it runs like this:
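Antagonist-mode intracellular calcium assay: DOI (4 nM) added after 5 min compound pre-incubation at room temperature to dye-loaded HTR2A-CHO cells. Fluorescence followed for 3 min, sampled every second.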

For assay [10] the target is unchanged. Description: 5-hydroxytryptamine receptor 2A (HTR2A) small molecule agonists, cell-based qHTS assay (AID 1963587). Also: nearly all actives have a fitted effect of over 30% in size. In short, it runs like this:
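CHO cells stably expressing human HTR2A, plated 18 h, loaded with calcium dye 1 h at 37 C. Agonist mode: compounds added and intracellular calcium fluorescence recorded kinetically for 2 min at 1 sec intervals.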

Assay [11] concerns the target Muscarinic acetylcholine receptor M1 (Homo sapiens) (UniProt P11229). Nature of the assay: Cholinergic receptor muscarinic 1 (CHRM1) small molecule antagonists, cell-based qHTS assay (AID 1963588). Also: nearly all actives have a fitted effect of over 40% in size. Put shortly: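 CHRM1-CHO calcium-flux assay, antagonist mode. Cells were seeded 18 h, dye-loaded 1 h at 37 C and given compound for 5 min at RT, then acetylcholine was added at 50nM. FDSS fluorescence was read 3 min; 15 concentrations, three runs.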

Assay [12] shares this target. Description: Cholinergic receptor muscarinic 1 (CHRM1) small molecule agonists, cell-based qHTS assay (AID 1963589). Also: nearly all actives have a fitted effect of over 35% in size. In short, it runs like this:
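Each compound was tested at 15 concentrations across three independent runs on dye-loaded CHO cells stably expressing human CHRM1, reading intracellular calcium fluorescence kinetically at 1 sec intervals.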

The nature of assay [13]: cAMP Responsive Elements (CRE) small molecule agonists, cell-based qHTS assay (AID 1963590). In short, it runs like this: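 Cell line: CRE-bla HEK 293T; medium DMEM/10% dialyzed FBS/0.1 mM NEAA/1 mM pyruvate/25 mM HEPES; 3 h compound exposure; beta-lactamase FRET readout after 2 h substrate loading at RT.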
Assay [14] is described as follows: cAMP Responsive Elements (CRE) small molecule antagonists, cell-based qHTS assay (AID 1963591; active = well fitted inhibition curve with a large enough effect in the signal ratio in the repeat runs, not every such curve was filed as active; the % refers to the signal ratio). Put shortly: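 Inhibition of NKH477-driven (0.25 uM final) CRE-beta-lactamase signal in HEK293T cells, 3 h compound exposure at 37 °C, detected by FRET substrate fluorescence.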
For assay [15], the target named is Beta-2 adrenergic receptor (Homo sapiens) (UniProt P07550). Description: Adrenergic beta2 receptor (ADRB2) small molecule antagonists, cell-based qHTS assay (AID 1963592). Also: series mostly up to about 92 µM; nearly all actives have a fitted effect of over 50% in size. In short, it runs like this:
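Cells (CHO, stable ADRB2 overexpression) incubated 18-20hr at 37C; compounds added from DMSO; agonist mix (1nM isoproterenol, 100uM IBMX, 25uM Ro-20-1724) added; 0.5hr RT; d2-cAMP and anti-cAMP-cryptate added; 1hr RT; 665/615 nm read.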

Assay [16] deals with D(2) dopamine receptor (Homo sapiens) (UniProt P14416). Description: Dopamine D2 receptor (DRD2) small molecule agonists, cell-based qHTS assay (AID 1963594). Also: nearly all actives have a fitted effect of over 35% in size. Put shortly: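 HEK293 cells stably expressing human DRD2, pre-treated with PDE inhibitor Ro20-1724 (0.1 mM final) and compound 10 min at room temperature, then stimulated with NKH477 (200nM […]) for 30 min. cAMP read by HTRF (665/620 nm).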
D(2) dopamine receptor (Homo sapiens), sequence (P14416 whole entry, looked up): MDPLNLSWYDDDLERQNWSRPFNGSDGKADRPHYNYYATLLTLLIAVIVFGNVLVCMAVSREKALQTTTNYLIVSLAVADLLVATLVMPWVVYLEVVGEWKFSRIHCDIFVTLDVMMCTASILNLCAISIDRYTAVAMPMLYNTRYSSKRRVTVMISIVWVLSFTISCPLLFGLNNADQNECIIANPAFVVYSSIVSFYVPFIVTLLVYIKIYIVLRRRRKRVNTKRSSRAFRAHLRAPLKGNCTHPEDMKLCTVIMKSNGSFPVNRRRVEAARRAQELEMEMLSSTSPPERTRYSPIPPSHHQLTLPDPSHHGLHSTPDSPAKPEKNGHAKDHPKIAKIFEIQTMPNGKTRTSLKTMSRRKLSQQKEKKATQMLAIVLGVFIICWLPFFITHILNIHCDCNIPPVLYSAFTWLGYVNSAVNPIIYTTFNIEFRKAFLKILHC

Assay [17] shares this target. Nature of the assay: Dopamine D2 receptor (DRD2) small molecule antagonists, cell-based qHTS assay (AID 1963595; active = well fitted inhibition curve with a large enough effect in the signal ratio in the repeat runs, with a control signal flat; the % refers to the signal ratio). In short, it runs like this: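 Antagonist mode in DRD2-HEK293 cells: after compound addition with 0.1 mM Ro20-1724, cells received quinpirole (12 nM) and NKH477 (200 nM) for 30 min at room temperature; HTRF cAMP read after 1 h detection.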
Assay [18] addresses Beta-2 adrenergic receptor (Homo sapiens) (UniProt P07550). Description: Adrenergic beta2 receptor (ADRB2) small molecule agonists, cell-based qHTS assay (AID 1963593).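 Also: CHO cells stably overexpressing human ADRB2.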 In short, it runs like this: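 CHO cells stably over-expressing ADRB2 were plated overnight at 37C, then dosed with compounds plus a stimulation mix containing 100uM IBMX and 25uM Ro-20-1724 for 0.5hr at room temperature. cAMP was measured by HTRF competition, 1hr.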

SMILES strings stand for the structures. Results filed as inconclusive are left out. Calls of active or inactive are those of the source. Unless noted, calls follow the shape of the full dose curve.

Muscarinic acetylcholine receptor M1 (Homo sapiens), sequence (P11229 whole entry, looked up): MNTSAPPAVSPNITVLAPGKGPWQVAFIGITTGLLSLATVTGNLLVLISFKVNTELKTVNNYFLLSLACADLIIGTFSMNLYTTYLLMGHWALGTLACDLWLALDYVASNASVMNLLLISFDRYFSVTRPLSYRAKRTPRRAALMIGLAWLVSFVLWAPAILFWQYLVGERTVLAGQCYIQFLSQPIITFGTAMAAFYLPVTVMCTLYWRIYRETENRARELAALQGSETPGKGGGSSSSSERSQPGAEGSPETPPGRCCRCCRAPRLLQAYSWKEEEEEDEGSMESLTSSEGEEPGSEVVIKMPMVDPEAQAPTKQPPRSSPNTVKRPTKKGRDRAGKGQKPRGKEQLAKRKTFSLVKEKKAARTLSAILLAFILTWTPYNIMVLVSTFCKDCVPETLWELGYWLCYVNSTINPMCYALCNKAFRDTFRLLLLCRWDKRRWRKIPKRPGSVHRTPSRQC
5-hydroxytryptamine receptor 2A (Homo sapiens), sequence (P28223 whole entry, looked up): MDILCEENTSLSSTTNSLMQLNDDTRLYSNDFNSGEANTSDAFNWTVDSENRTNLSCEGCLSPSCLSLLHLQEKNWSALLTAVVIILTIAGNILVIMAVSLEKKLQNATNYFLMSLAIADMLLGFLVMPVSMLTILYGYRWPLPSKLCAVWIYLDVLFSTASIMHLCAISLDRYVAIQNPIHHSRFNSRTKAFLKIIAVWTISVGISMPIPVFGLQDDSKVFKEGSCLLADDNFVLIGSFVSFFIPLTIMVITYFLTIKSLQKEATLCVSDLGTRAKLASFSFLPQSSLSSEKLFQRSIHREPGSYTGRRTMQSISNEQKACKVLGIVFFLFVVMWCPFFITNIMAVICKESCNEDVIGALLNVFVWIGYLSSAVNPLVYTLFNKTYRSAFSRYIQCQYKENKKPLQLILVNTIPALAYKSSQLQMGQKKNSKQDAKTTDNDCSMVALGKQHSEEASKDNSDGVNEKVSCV
Beta-2 adrenergic receptor (Homo sapiens), sequence (P07550 whole entry, looked up): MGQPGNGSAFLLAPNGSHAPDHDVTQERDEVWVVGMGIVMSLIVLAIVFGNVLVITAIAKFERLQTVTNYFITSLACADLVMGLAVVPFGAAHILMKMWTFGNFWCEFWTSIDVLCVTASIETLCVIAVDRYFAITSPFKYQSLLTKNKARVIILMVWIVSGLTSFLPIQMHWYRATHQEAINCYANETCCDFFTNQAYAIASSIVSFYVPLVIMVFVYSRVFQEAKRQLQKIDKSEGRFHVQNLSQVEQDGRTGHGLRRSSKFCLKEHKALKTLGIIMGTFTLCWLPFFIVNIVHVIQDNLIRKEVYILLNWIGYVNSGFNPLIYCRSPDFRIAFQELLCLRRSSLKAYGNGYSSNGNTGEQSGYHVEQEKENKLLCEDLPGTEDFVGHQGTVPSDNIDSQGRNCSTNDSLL
Gonadotropin-releasing hormone receptor (Homo sapiens), sequence (P30968 whole entry, looked up): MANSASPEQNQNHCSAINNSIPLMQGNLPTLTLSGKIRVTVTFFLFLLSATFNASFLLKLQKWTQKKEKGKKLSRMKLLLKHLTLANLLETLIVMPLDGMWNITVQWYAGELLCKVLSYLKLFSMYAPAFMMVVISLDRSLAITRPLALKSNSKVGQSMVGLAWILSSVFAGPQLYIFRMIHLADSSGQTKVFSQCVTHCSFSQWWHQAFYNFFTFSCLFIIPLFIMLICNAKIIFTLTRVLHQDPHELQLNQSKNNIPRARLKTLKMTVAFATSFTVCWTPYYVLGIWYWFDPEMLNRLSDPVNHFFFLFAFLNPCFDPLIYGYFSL

As for `Clc1cc(Cl)c(Cl)c(Cl)c1`, the Potency entry in assay [1], in [2], in assay [3], in assay [4], in assay [5] and in assay [6] was “inactive” each time. Moreover, the Potency result in [7], in [8], in assay [9], in assay [10], in assay [11] and in assay [12] was “inactive” throughout. Besides, the Potency result in assay [13], in assay [14], in assay [15], in assay [16] and in [17] was “inactive” throughout.

`O=C(O)C(O)C(O)C(=O)O` (stereo not given): the Potency entry in assay [1], in assay [2], in assay [3], in assay [4], in [5] and in assay [6] was “inactive” each time. Moreover, the Potency entry in assay [7], in assay [8], in assay [9], in assay [10], in assay [11] and in assay [12] was “inactive” in each case. Also, the Potency result in assay [13], in [14], in assay [15], in [18], in [16] and in assay [17] was “inactive” each time.

In the case of `CCCC[N+](=O)[O-]`, the Potency result in [1], in [2], in assay [3], in [4], in [5] and in [6] was “inactive” each time. Also, the Potency entry in [7], in assay [8], in assay [9], in assay [10], in [11] and in assay [12] was “inactive” each time. Also, the Potency result in assay [13], in [14], in [15], in assay [16] and in assay [17] was “inactive” throughout.

With `CNN`, the Potency result in assay [1], in assay [2], in assay [3], in assay [4], in [5] and in [6] was “inactive” throughout. The Potency result in [7], in [8], in assay [9], in assay [10], in assay [11] and in assay [13] was “inactive” each time. Also, the Potency result in assay [14], in assay [15], in assay [18], in assay [16] and in assay [17] was “inactive” each time.

With `C/C=C/C=O`, the Potency result in assay [1], in assay [3], in [4], in assay [5], in assay [6] and in [7] was “inactive” each time. The Potency entry in [8], in [9], in assay [10], in assay [11], in assay [12] and in assay [13] was “inactive” in each case. Further, the Potency result in assay [14], in assay [15], in assay [16] and in [17] was “inactive” in each case. Also, in [2], the Potency was 58.4 µM (active).

Consider `Cc1cnc2c(C(=O)O)c(Cl)ccc2c1`, for which the Potency result in [1], in assay [2], in [3], in assay [4], in assay [5] and in assay [6] was “inactive” each time. The Potency entry in [7], in assay [8], in [9], in assay [10], in [11] and in assay [12] was “inactive” throughout. The Potency entry in assay [13], in [14], in assay [18], in [16] and in assay [17] was “inactive” each time.

In the case of `CC(C)(C)OC(=O)c1ncn2c1[C@@H]1CCCN1C(=O)c1c(Br)cccc1-2`, the Potency result in assay [1], in assay [2], in assay [3], in [4], in [5] and in [6] was “inactive” each time. The Potency entry in assay [7], in assay [8], in [9], in [10], in [11] and in assay [12] was “inactive” throughout. Besides, the Potency result in assay [15], in assay [18], in [16] and in assay [17] was “inactive” in each case.

For the compound `Cc1ccn2nc(S(=O)(=O)Nc3c(F)cccc3F)nc2n1`, the Potency entry in [1], in assay [2], in assay [3], in assay [4], in [5] and in assay [6] was “inactive” in each case. The Potency result in assay [7], in assay [8], in assay [9], in [10], in [11] and in assay [13] was “inactive” in each case. The Potency entry in assay [14], in assay [15], in assay [16] and in assay [17] was “inactive” each time.

The values above are taken from PubChem BioAssay (Tox21).
